PubChem BioAssay
Results filed as inconclusive are left out. Activity calls are given as the source filed them.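 How the source made its calls, unless noted: active means percent response above 42, roughly 3 SD of non-fluorescent test compounds; inactive means the rest.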

Legend:
[1] = yeast TOR pathway RPL19A-GFP modulators, primary screen, cell-based, S. cerevisiae, multiplex flow cytometry (AID 1862; in the data active means percent of DMSO control GFP below about 86%;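 further: lower values mimic rapamycin by blocking the RPL19A rise seen in DMSO cells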); conditions: S. cerevisiae RPL19A-GFP strain, flow cytometry fluorescence, 3 h; at 10 µM; stronger effect = lower value
[2] = modulators of MEP2-GFP levels in yeast, primary screen, S. cerevisiae, multiplex flow cytometry (AID 1867;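 active means GFP response, as percent of the DMSO control, above the screen-wide mean plus 3 SD, about 139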;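 further: median GFP channel fluorescence of barcode-gated MEP2-GFP cells measured by flow cytometry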); conditions: S. cerevisiae MEP2-GFP strain, 3 h, at 10 µM, stronger effect = higher value, 100% means same as DMSO wells
[3] = modulators of CIT2-GFP expression in yeast, primary screen, S. cerevisiae, GFP fusion, multiplex flow cytometry (AID 1870;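 active means percent response above a set limit, the screen-wide mean plus 3 SD, cut at about 130% in these data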;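 further: barcoded CIT2-GFP strain pooled with four other GFP strains with rapamycin as positive control; median GFP fluorescence per well over plate mean of DMSO wells so 100% = DMSO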); conditions: 3 h, at 10 µM, stronger effect = higher value
[4] = modulators of LAP4-GFP expression in yeast, primary screen, S. cerevisiae, multiplex flow cytometry (AID 1873;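 active means GFP signal, as percent of the solvent control, above the screen mean plus 3 SD, about 149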); conditions: 3 h, at 10 µM, stronger effect = higher value
[5] = modulators of AGP1-GFP expression in yeast TOR pathway, primary screen, cell-based, multiplex flow cytometry, S. cerevisiae (AID 1887;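 active means GFP signal above the screen-wide mean plus 3 SD, that is over about 124.5% of the solvent control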;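 further: AGP1-GFP fusion strain of S. cerevisiae within a five-strain barcoded multiplex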); conditions: 3 h, at 10 µM, stronger effect = higher value
[6] = inhibitors of CD8+ T cell-vesicle binding, pilot screen, LFA-1/ICAM-1 modulator project, MLPCN validation set, flow cytometry (AID 2523;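 active means response below a set limit, under 55% cells CD8-positive and vesicle-bound, and CD8 cells' 90th-percentile brightness under 279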;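 on vesicle binding response: mean PE anti-B7-1 fluorescence of CD8+ cells relative to row control; 100% = QL9-loaded vesicles with DMSO vehicle in the same plate row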); conditions: 2C mouse CD8+ T cells, at 7 µM, stronger effect = lower value; double positive events: measured here: CD8+/vesicle+ event percentage
[7] = target: Integrin beta-1 (Homo sapiens) + Integrin alpha-4 (Homo sapiens) (UniProt P13612+P05556); test: inhibition of HUTS-21 binding to VLA-4, pilot screen, VLA-4 allosteric modulator project, U937 cells, HUTS-21 mAb, flow cytometry, validation set (AID 2674;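 active means inhibition above 50%, about 3 SD of the validation set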;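 further: antibody binding induced by the VLA-4 ligand LDV present at three times its Kd; 0% = LDV ligand with antibody and no compound and 100% = antibody without LDV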); conditions: HUTS-21 LIBS mAb binding, at 6.7 µM, stronger effect = higher value, binding induced by LDV ligand
Sequence of Integrin beta-1 (Homo sapiens) + Integrin alpha-4 (Homo sapiens) (P05556 whole entry, looked up): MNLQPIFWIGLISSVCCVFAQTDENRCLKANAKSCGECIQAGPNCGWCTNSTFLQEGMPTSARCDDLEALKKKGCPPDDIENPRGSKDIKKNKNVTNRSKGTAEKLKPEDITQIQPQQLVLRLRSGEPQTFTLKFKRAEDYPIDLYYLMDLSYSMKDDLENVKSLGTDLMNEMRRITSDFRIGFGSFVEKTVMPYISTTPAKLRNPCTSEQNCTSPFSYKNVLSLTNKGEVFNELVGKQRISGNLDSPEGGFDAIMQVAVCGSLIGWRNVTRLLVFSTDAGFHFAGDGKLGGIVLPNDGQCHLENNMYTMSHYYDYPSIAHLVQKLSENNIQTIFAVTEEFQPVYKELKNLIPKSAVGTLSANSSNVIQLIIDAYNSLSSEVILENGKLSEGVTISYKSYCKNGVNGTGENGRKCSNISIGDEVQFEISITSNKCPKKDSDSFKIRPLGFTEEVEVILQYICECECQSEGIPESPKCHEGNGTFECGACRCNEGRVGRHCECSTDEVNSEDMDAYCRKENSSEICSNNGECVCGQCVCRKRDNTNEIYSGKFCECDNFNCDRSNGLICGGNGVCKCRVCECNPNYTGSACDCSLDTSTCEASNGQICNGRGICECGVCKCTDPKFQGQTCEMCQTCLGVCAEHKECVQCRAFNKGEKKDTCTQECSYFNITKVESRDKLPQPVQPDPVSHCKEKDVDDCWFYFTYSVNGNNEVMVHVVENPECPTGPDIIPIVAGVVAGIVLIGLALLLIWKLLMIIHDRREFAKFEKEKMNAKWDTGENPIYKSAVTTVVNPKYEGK
Sequence of Integrin beta-1 (Homo sapiens) + Integrin alpha-4 (Homo sapiens) (P13612 whole entry, looked up): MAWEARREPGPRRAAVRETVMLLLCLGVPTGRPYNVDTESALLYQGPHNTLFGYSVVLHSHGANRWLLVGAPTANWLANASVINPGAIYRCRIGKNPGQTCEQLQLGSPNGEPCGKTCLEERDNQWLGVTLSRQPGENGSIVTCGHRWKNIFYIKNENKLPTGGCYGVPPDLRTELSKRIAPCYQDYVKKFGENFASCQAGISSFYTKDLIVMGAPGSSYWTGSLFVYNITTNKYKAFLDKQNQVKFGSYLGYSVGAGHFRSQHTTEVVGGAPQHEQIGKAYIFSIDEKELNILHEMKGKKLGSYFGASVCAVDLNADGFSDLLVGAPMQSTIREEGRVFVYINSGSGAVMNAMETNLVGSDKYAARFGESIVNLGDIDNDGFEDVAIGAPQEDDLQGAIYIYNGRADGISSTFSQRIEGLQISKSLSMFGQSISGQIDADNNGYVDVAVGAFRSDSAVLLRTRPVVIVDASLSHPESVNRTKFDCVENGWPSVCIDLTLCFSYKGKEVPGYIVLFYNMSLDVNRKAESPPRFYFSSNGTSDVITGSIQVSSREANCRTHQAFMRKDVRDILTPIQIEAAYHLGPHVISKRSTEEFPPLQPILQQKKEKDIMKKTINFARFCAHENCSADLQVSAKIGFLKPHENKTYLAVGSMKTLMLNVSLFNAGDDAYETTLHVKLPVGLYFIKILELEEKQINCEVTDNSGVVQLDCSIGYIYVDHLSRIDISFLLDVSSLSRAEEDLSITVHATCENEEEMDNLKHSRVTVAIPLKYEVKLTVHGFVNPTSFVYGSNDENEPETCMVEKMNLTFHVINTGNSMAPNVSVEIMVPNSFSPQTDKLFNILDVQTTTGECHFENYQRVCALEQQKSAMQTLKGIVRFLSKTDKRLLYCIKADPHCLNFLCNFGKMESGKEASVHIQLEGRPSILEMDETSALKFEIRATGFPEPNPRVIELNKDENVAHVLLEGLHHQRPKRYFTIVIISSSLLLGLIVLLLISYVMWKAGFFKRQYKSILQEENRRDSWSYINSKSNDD

[8] = superoxide lowering in aged yeast cells, pilot screen, validation compound set (AID 2706;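 active means superoxide response below 65% of plate, a cut near 3 SD across the whole screen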;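 further: yeast exposed to compound for one week at 30 degrees C before staining; 100% = mean of all compound wells on the same plate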); conditions: S. cerevisiae aging, superoxide DHE fluorescence; at 10 µM; stronger effect = lower value
[9] = target: Beta-adrenergic receptor kinase 1 (Homo sapiens) (UniProt P25098); test: GRK2 binders displacing RNA aptamer, biochemical, validation, human GRK2, bead flow cytometry (AID 488806;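 active means aptamer binding inhibition above 30%, about 3 SD of noise from non-fluorescent compounds; inactive means inhibition at or below 30%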); conditions: bead-bound GRK2, FAM-aptamer displacement, at 10 µM, stronger effect = higher value
Sequence of Beta-adrenergic receptor kinase 1 (Homo sapiens) (P25098 whole entry, looked up): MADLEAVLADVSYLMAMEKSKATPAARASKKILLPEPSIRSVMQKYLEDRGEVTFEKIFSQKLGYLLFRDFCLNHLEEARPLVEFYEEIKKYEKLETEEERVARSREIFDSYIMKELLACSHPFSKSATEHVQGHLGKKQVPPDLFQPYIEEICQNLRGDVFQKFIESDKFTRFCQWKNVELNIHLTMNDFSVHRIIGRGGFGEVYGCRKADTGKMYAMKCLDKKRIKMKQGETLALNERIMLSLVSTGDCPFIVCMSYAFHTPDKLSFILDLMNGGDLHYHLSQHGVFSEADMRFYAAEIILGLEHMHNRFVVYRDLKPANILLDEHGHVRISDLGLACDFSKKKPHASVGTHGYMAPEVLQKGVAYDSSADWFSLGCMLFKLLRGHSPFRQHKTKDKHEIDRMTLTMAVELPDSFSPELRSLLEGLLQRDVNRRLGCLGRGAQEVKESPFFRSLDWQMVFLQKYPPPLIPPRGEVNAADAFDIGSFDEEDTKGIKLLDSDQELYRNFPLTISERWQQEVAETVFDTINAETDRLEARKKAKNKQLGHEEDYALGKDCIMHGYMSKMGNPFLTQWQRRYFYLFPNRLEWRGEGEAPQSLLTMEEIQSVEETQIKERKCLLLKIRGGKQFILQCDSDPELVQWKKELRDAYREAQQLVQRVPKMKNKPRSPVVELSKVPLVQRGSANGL

[10] = target: Beta-2 adrenergic receptor (Homo sapiens) (UniProt P07550); test: beta2AR agonists driving receptor internalization, pilot screen, cell-based, FAP fluorogen, flow cytometry, validation set (AID 504459); conditions: Am2.2-beta2AR cells, FAP surface receptor flow cytometry; at 10 µM; stronger effect = higher value;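 further: agonist-driven loss of surface beta2AR via internalization measured by FAP dye flow cytometry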
Sequence of Beta-2 adrenergic receptor (Homo sapiens) (P07550 whole entry, looked up): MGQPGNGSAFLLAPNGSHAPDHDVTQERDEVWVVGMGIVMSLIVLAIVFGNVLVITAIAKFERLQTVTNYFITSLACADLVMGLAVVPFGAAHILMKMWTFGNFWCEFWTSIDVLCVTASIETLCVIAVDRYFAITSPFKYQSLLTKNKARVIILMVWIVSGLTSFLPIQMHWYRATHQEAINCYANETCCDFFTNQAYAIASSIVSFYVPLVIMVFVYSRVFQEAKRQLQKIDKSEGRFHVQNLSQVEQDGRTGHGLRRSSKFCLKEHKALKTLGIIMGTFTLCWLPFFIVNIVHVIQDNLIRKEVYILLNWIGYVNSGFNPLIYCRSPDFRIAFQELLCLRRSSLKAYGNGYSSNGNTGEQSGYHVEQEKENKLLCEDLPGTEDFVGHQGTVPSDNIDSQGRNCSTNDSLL

[11] = target: AP-2 complex subunit beta (Homo sapiens) (UniProt P63010); test: inhibitors of arrestin peptide binding to AP2, pilot screen, biochemical, validation set, GST-AP2 beads, flow cytometry (AID 504541;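 active means inhibition above 54%, about 3 SD of non-fluorescent compounds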;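 further: AP2 carries R879A mutation and is captured from E. coli lysate; bead-bound FITC arrestin peptide fluorescence measuring arrestin peptide binding to AP2; 0% = DMSO wells and 100% = excess unlabeled arrestin peptide control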); conditions: FITC arrestin peptide, at 10 µM, stronger effect = higher value, AP2 beta2 appendage fragment, R879A mutant
Sequence of AP-2 complex subunit beta (Homo sapiens) (P63010 whole entry, looked up, the tested form may be a part, one chain of several): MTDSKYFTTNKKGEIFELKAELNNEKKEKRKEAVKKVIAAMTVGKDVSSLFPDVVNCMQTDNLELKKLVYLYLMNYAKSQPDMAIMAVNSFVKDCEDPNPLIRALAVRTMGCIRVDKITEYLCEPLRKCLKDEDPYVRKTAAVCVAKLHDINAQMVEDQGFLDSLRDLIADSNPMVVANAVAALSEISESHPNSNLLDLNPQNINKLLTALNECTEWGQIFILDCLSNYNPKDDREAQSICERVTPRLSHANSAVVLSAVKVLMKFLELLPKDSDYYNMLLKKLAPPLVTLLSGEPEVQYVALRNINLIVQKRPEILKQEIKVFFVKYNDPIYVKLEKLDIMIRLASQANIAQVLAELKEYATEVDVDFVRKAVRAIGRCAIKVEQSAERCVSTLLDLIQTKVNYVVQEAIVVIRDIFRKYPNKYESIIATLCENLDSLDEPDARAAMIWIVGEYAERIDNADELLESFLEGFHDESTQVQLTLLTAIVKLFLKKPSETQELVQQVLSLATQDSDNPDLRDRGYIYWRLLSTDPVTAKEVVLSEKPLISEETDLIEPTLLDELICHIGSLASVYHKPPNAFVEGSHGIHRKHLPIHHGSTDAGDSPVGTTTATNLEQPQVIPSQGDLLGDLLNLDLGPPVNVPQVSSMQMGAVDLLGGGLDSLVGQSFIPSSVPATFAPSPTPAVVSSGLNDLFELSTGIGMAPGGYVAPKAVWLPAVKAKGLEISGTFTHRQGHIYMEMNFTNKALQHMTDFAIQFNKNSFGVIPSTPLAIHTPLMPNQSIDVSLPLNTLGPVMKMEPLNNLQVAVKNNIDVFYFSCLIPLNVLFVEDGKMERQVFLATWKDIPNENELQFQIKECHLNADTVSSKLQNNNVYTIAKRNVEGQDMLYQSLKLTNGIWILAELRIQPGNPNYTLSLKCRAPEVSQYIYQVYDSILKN

[12] = yeast V-ATPase proton transport modulators, S. cerevisiae, pHLuorin, HTS validation (AID 504600; in the data active means response above about 15%;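 further: plate controls were DMSO for no effect and reference compound for full effect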); conditions: S. cerevisiae pHLuorin cytosolic pH, at 10 µM, stronger effect = higher value
[13] = test system: anti-desmoglein-3 scFv antibody binding to human DSG3; test: inhibitors of anti-DSG3 scFv binding to DSG3, pilot screen, biochemical, validation compound set, bead-based, flow cytometry (AID 588368;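 active means binding below the plate cutoff, the plate median minus 3 SD, with a reading above zero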;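 further: signal is the median channel fluorescence of bead-bound GFP antibody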); conditions: Protein G beads, DSG3-Fc, scFv-GFP binding, at 10 µM, stronger effect = lower value
[14] = inhibitors of fungal efflux pumps CDR1, CDR2, MDR1, pilot screen, validation compound set, multiplex, phenotypic (AID 588506;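 active means efflux inhibition above 0.42, the validation set average plus 4 SD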;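 further: Nile Red retained in cells so higher fluorescence means more efflux inhibition; 0 = negative control wells and 1 = enniatin B 25 µM full block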); conditions: S. cerevisiae pump-expressing triplex, Nile Red efflux flow cytometry; at 10 µM; stronger effect = higher value; the pumps come from Candida albicans
[15] = target: ATP-binding cassette sub-family B member 6 (Homo sapiens) (UniProt Q9NP58); test: ABCB6 transporter inhibitors, pilot screen, K562-ABCB6 cells, flow cytometry, validation set (AID 588550;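 active means inhibition above the screen-wide mean plus 3 SD, about 51%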;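 further: 0% = DMSO wells and 100% = benzethonium chloride 70 µM positive control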); conditions: K562-ABCB6 porphyrin accumulation, 1 h, at 10 µM, stronger effect = higher value
Sequence of ATP-binding cassette sub-family B member 6 (Homo sapiens) (Q9NP58 whole entry, looked up): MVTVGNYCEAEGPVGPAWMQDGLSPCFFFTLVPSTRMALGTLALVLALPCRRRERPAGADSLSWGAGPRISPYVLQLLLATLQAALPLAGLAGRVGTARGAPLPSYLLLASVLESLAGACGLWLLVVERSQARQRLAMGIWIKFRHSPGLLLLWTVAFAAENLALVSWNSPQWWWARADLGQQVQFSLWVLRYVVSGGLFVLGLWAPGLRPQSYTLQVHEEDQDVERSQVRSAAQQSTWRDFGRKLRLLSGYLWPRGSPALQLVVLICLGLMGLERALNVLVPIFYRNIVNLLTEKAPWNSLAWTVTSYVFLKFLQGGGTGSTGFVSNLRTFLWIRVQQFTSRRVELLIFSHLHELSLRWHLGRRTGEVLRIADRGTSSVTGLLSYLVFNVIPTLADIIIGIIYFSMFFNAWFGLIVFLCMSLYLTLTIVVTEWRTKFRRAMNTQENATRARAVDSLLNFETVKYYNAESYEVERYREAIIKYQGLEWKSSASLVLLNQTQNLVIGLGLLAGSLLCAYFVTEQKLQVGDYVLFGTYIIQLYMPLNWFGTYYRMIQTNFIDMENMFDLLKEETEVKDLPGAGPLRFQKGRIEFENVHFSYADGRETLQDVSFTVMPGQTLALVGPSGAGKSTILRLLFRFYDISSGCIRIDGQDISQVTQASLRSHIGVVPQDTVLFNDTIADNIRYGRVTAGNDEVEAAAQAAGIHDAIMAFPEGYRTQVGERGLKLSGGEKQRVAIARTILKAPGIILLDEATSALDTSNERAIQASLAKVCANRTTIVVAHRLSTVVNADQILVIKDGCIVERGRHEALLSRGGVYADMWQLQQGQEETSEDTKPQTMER

[16] = promoters of myeloid differentiation in arrested cells, primary screen, cell-based, GFP/MAC1 double positive, flow cytometry, validation set (AID 588685;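 active means differentiation response of at least 50%, scaled between solvent and reference control, from cells with both markers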;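 further: compound exposure lasts four days before antibody staining and flow analysis; 0% = DMSO wells and 100% = 5 µM fulvestrant positive control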); conditions: ER-HoxA9 marrow cells, stronger effect = higher value, normalized: vehicle 0, fulvestrant 100

| Structure (SMILES) | percent of DMSO control GFP [1] | GFP response vs DMSO [2] | percent response of DMSO control [3] | GFP response vs DMSO [4] | GFP response, % of DMSO [5] | double positive events [6] [%] | vesicle binding response [6] | inhibition [7] | superoxide response (% of plate) [8] | aptamer binding inhibition [9] | response [10] | inhibition [11] | response [12] | binding (% of control) [13] | efflux inhibition (fraction of control) [14] | inhibition [15] | differentiation response [16] |
| --- | --- | --- | --- | --- | --- | --- | --- | --- | --- | --- | --- | --- | --- | --- | --- | --- | --- |
| CCOC(=O)[C@H]1O[C@@H]1C(=O)N[C@@H](CC(C)C)C(=O)NCCC(C)C | 91.1% (inactive) | 135% (inactive) | 97.9% (inactive) | 82.5% (inactive) | 91.7% (inactive) | 55.3 | 224% (inactive) | 6.46% (inactive) | 97% (inactive) | 3% (inactive) | -8.75% (inactive) | -3.19% (inactive) | 6.36% (inactive) | 106% (inactive) | 0.05 (inactive) | 7% (inactive) | 0.82% (inactive) |
| CCN(CCCCOC(=O)c1ccc(OC)c(OC)c1)C(C)Cc1ccc(OC)cc1 (centres undefined) | 102% (inactive) | 99.6% (inactive) | 102% (inactive) | 104% (inactive) | 117% (inactive) | 62.7 | 194% (inactive) | 22.7% (inactive) | 103% (inactive) | 4% (inactive) | -26.8% (inactive) | 3.32% (inactive) | 0.12% (inactive) | 103% (inactive) | -0.09 (inactive) | 6% (inactive) | -5.97% (inactive) |
| Cc1cc(OCC(=O)C(C)(C)C)c2c(C)c(C)c(=O)oc2c1 | 102% (inactive) | 103% (inactive) | 94.8% (inactive) | 118% (inactive) | 98.8% (inactive) | 60.4 | 213% (inactive) | 2.3% (inactive) | 102% (inactive) | 7% (inactive) | -4.14% (inactive) | 27.4% (inactive) | -7.2% (inactive) | 101% (inactive) | 0.26 (inactive) | 3% (inactive) | 4% (inactive) |
| O=C(CCC(=O)NCCO)NCCO | 101% (inactive) | 104% (inactive) | 97.7% (inactive) | 108% (inactive) | 111% (inactive) | 61.3 | 174% (inactive) | -1.12% (inactive) | 95.4% (inactive) | 7% (inactive) | -19.9% (inactive) | -1.09% (inactive) | -3.85% (inactive) | 100% (inactive) | 0.04 (inactive) | 2% (inactive) | -1.05% (inactive) |
| CCOC(=O)C1NN=C(C(=O)c2ccccc2)C1c1ccc(Cl)cc1 (centres undefined) | 98.3% (inactive) | 96.6% (inactive) | 91.3% (inactive) | 93.7% (inactive) | 88.8% (inactive) | 58.1 | 192% (inactive) | 9.63% (inactive) | 106% (inactive) | 3% (inactive) | 3.04% (inactive) | -2.22% (inactive) | -0.54% (inactive) | 99% (inactive) | -0.005 (inactive) | 9% (inactive) | -6.03% (inactive) |
| CC(C)=CCC(C)(C)/C=N/NC(N)=O | 101% (inactive) | 102% (inactive) | 98.3% (inactive) | 109% (inactive) | 111% (inactive) | 59.7 | 464% (inactive) | 14.2% (inactive) | 97.9% (inactive) | 4% (inactive) | -21.9% (inactive) | -2.34% (inactive) | 1.02% (inactive) | 100% (inactive) | 0 (inactive) | 4% (inactive) | 5.85% (inactive) |
| O=C(Cc1ccccc1)NNC(=O)Cc1ccccc1 | 101% (inactive) | 108% (inactive) | 102% (inactive) | 94% (inactive) | 98.9% (inactive) | 63.3 | 224% (inactive) | -5.64% (inactive) | 113% (inactive) | -1% (inactive) | -7.57% (inactive) | 53.7% (inactive) | -12.3% (inactive) | 91.9% (inactive) | 0.27 (inactive) | 2% (inactive) | 24.7% (inactive) |
